TDP43 rescue: qHTS of TDP-43 Inhibitors. TDP-43 expressing yeast growth rescue, BacTiter-Glo, 24 h. Potency, µM (series often up to 46.1 µM), without a hit: at the highest dose growth rescue (activation), usual class: activators. hit rate 1.8% among 410,000. AID 652104, 2013; note: % of control where 0% means no effect; nearly all actives have a fitted effect of over 50% in size
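Yeast expressing TDP-43 (pregrown in raffinose, seeded at OD600=0.02 in galactose medium) exposed to compounds 24 hr at 30 deg C. Growth read by BacTiter-Glo luminescence; rescue of toxicity appears as increased signal.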
aSyn yeast inh: qHTS of alpha-syn Inhibitors | Yeast expressing alpha-synuclein, growth rescue, BacTiter-Glo, 24 h | Potency, µM (titrated, usually from 46.1 µM), for inactives: top-dose growth rescue (activation), actives largely listed as activators | hit rate 0.14% among 370,000 | AID 652106, 2013; note: % of control where 0% means no effect; nearly all actives have a fitted effect of over 65% in size
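Galactose-induced alpha-syn yeast (OD600=0.02, raffinose-pregrown) + pinned cpd, 24 hr, 30 deg C; growth by BacTiter-Glo luminescence. Growth restoration scores as activation.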
FUS suppressor: qHTS for Suppressors of FUS Proteinopathy: Primary screen using FUS-linked yeast assay. Potency, µM (titrated, usually from 76.6 µM), usual class: activators. hit rate 0.24% among 390,000. S. cerevisiae FUS-expressing, growth rescue, OD600, 24 h;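 note: plate controls were DMSO vehicle for no effect and reference control for full effect; nearly all actives have a fitted effect of over 55% in size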
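Cultures pregrown in 2.5% raffinose medium are shifted to minimal medium containing 2% galactose to express toxic FUS. Compounds are tested at several concentrations. After 24hr at 30C, growth is quantified at 600 nm absorbance.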
ClpP mod: qHTS Assay for Activators of ClpP. ATP-dependent Clp protease proteolytic subunit (Bacillus subtilis (strain 168)), P80244. purified B. subtilis ClpP, FRET peptide cleavage, 20 min. Potency, µM (doses to about 57.5 µM), inactives show top-dose activity change, negative = active. hit rate 1.9% among 340,000; active = well fitted falling curve with a large enough effect; inconclusive = small, poorly fitted or top-dose-only effect; inactive = no such curve, though single readings can be large or run the other way; note: the source files actives as falling curves though it sought activators and does not explain the sign; nearly all actives have a fitted effect of over 65% in size
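Purified B. subtilis ClpP, 10 microg/mL final in Tris/HCl pH8 with KCl, BSA, glycerol and Tween-20, cleaved an Abz/nitrotyrosine-quenched decapeptide. Fluorescence (ex 320, em 430) was read at 0 and 20 min at room temperature. Delta was normalized to 5.8 microM ADEP and DMSO/no-enzyme controls.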
Abeta rescue: qHTS for compounds that reverse cellular toxicity of Amyloid beta (A-beta) peptide in yeast: Primary Screen. hit rate 0.063% among 410,000. AID 1347071, 2019. Potency, µM (doses to about 46.1 µM), usual class: activators. yeast expressing A-beta42, growth rescue, OD600, 48 h; response scale: 0% DMSO, 100% iron-clioquinol control; note: nearly all actives have a fitted effect of over 55% in size
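Growth rescue measured by 600 nm absorbance after 48 h yeast culture at 30 C with compound. Values normalized between DMSO and an equimolar ferric chloride plus clioquinol control.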
Mm-Cpn inhibitor: Inhibitors of TCP-1 ring complex (TRiC) of Methanococcus maripaludis (MmCpn): qHTS; Chaperonin Mm-Cpn (Methanococcus maripaludis); purified Mm-Cpn ATPase, ADP Transcreener TR-FRET; Potency, µM (titrated, usually from 76.9 µM), inactives show at the highest dose activity, negative = inhibition, most hits filed as inhibitors; hit rate 0.031% among 330,000; AID 504842, 2011; note: % is set by controls: 0 for no effect and ±100 for the full control effect; nearly all actives have a fitted effect of over 80% in size
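Inhibition of chaperonin ATP hydrolysis is measured as reduced ADP production, detected by competitive TR-FRET in which signal falls with ADP. Final enzyme 25 nM and ATP 10 uM, reacted 30 min at 37°C.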
* hit, by the source's call; i = inactive; ? = inconclusive; nt = not tested or not shown. Hits are enriched below; roughly 3.6% of the tested compounds scored in any of these assays. Unless noted, calls come from the whole dose curve; as a rule, active = well fitted curve in the direction sought with a large enough effect; inconclusive = small, poorly fitted or top-dose-only effect, or another doubt; inactive = no such curve, though single readings can be large; an effect the other way counts as inactive or inconclusive. Potency is the fitted concentration of half-maximal effect.

SMILES	TDP43 rescue	aSyn yeast inh	FUS suppressor	ClpP mod	Abeta rescue	Mm-Cpn inhibitor
Cc1ccccc1OCCCc1c(C)n[nH]c1C	20µM*	8.0%	i	nt	i	-2.2%
CCCCCCn1c(SCC#N)nc2ccccc2c1=O	nt	2.0%	nt	-0.1%	nt	nt
O=C(NCc1cccc2ccccc12)C1CCCN(c2nc3ccccc3o2)C1 (centres undefined)	nt	nt	i	nt	nt	nt
Oc1ccc(Br)cc1C1C=C(c2ccc3c(c2)OCO3)NC(c2ccc(Br)cc2)N1 (centres undefined)	nt	-27.5%	nt	2.5%	nt	nt
Cc1nn(CC(=O)NCc2ccccc2Br)c(=O)c2cc3occc3n12	-17.9%	nt	i	-5.0%	i	nt
CN(C)c1ncnc2sc(-c3ccccc3)cc12	24.6%	0.6%	i	3.4%	i	-8.7%
CN1OC[C@@H]2CN(C(=S)NCCc3ccccc3)[C@H](c3ccccc3Br)C[C@@H]21	12.6µM*	0.3%	i	0.7%	i	nt
CN(C)C(=O)CCc1ccc2c3c([nH]c2c1)[C@]1(CCC2CCCC2)[C@@H](C(=O)N2CCOCC2)C[C@H](CC(=O)NCCN2CCOCC2)C(=O)N1CC3	-2.2%	-1.3%	i	-6.3%	i	-0.7%
COc1ccccc1-c1sc2cc3c(cc2c1C#CC1(O)CCCCC1)OCO3	7.3%	?	i	3.7%	i	?
COc1ccc(Cl)cc1NC(=O)c1ccc2c(c1)CCCN2S(C)(=O)=O	?	nt	?	-23.6%	i	nt
O=C(c1nn2c(C(F)(F)F)cc(-c3ccc(F)cc3)nc2c1Cl)N1CCOCC1	4.8%	1.8%	i	-4.1%	i	-3.1%
Cc1ccc(C(=O)N/C(=C\c2ccccc2)C(=O)NCc2cccnc2)cc1	2µM*	-7.8%	i	-6.9%	i	-2.8%
O=c1cc(O)cc(/C=C/c2ccc(O)c(O)c2)o1	nt	6.8%	nt	nt	nt	nt
Cc1ccc(CNC(=O)CSc2c(C(C)C)cnc3c2c(=O)n(C)c(=O)n3C)cc1	16.2%	nt	i	-2.3%	i	nt
Cc1ccc(NC(=O)COC(=O)c2cc(Cl)ccc2[N+](=O)[O-])c(C)c1	7.0%	1.2%	nt	-0.8%	i	0.0%
CC(=O)c1cccc(-c2ccnc3c2CC(C(=O)Nc2ccc4c(c2)OCO4)O3)c1 (centres undefined)	25.1µM*	13.7%	?	0.1%	i	nt
CCCCn1c(N)c(N(CCC(C)C)C(=O)c2ccccc2C)c(=O)[nH]c1=O	-3.1%	-0.3%	i	nt	i	4.0%
Cc1nc2ccc(NC(=O)Cc3ccc4c(c3)OCCO4)cc2s1	3.55µM*	-49.1%	nt	-3.9%	i	0.6%
O=C(NCc1ccccc1Cl)c1cnc2n(c1=O)CCS2	?	-2.1%	i	-4.0%	i	-0.1%
O=C(Cn1c(=O)cnc2ccccc21)Nc1cc(Cl)ccc1N1CCOCC1	12.6µM*	-0.9%	i	0.7%	i	-0.1%
Cc1ccc(S(=O)(=O)C(CNC(=O)c2ccc(C(F)(F)F)cc2)c2ccco2)cc1 (centres undefined)	-21.8%	nt	?	0.4%	i	nt
Clc1ccc2c(c1)c1cc(Cl)ccc1n2CN1CCOCC1	6.31µM*	-24.8%	i	-6.1%	i	-9.6%
CCCCCCCCCCCCCCCCOC(=O)N1CCN(/[N+]([O-])=N/Oc2ccc([N+](=O)[O-])cc2[N+](C)=O)CC1	nt	-11.6%	nt	nt	nt	nt
CCOc1ccc(CCNC(=O)c2ccc(Cn3c(=O)c4cccn4c4cccnc43)cc2)cc1	25.1%	nt	i	4.5%	i	nt
CC(NC(=O)c1ccco1)c1cccc2ccccc12 (centres undefined)	20µM*	-0.5%	i	1.5%	i	1.7%
SMILES	TDP43 rescue	aSyn yeast inh	FUS suppressor	ClpP mod	Abeta rescue	Mm-Cpn inhibitor
CCC(C)C(NC(N)=O)C(=O)Nc1ccc(C)c(Cl)c1 (centres undefined)	14.5%	-0.3%	nt	28.2µM*	i	0.4%
Cc1nn(-c2ccc(N3CCCC3)nn2)c(C)c1CCC(=O)NCc1ccc(OC(C)C)cc1	-1.0%	nt	i	-2.8%	i	nt
Cc1ccc(S(=O)(=O)c2nc(-c3ccccc3F)oc2NCc2ccccc2)cc1	9.5%	nt	i	?	i	nt
C=C1CCC2C(C)(C)[C@H](O)CC[C@@]2(C)[C@@H]1COc1cc(=O)oc2ccccc12 (some centres undefined)	3.3%	-25.3%	35.5µM*	-22.5%	i	-0.5%
Cc1cccc(-c2nc3ccccc3c3nncn23)c1	17.8µM*	1.0%	i	0.8%	i	-0.9%
O=C(NC1CCCCCC1)C1c2ccccc2C(=O)N1Cc1ccccc1Cl (centres undefined)	?	nt	i	2.0%	i	nt
Cc1nn(-c2ccccc2)c2sc(-c3n[nH]c(=S)o3)cc12	?	-43.3%	7.08µM*	?	i	-13.2%
Cc1ccc(-n2c(SCc3nc(-c4ccc(Cl)cc4)no3)nnc2-c2ccncc2)cc1	35.5µM*	nt	?	-0.6%	i	nt
CCOc1ccc(N2C(=O)/C(=C\c3ccccc3OC)S(=O)(=O)C2c2cccc([N+](=O)[O-])c2)cc1 (centres undefined)	11.2µM*	-52.3%	i	-2.7%	i	-1.4%
CCCCN(C(=O)CSCc1c(C)noc1C)c1c(N)n(CCC)c(=O)[nH]c1=O	-4.7%	0.3%	i	-1.8%	i	1.3%
Cc1cc(Nc2ccccc2)n(-c2nc3ccccc3[nH]2)n1	15.8µM*	10.1%	i	-1.8%	i	1.0%
COc1ccc2oc(C(=O)OCC(=O)Nc3ccc(NC(C)=O)cc3)c(C)c2c1	-9.8%	0.0%	i	25.1µM*	i	-9.1%
CCN(CC)c1cc(C)nc2nc(-c3ccc(C)cc3)nn12	20µM*	nt	i	-2.0%	i	nt
COc1ccc(S(=O)(=O)N2CCOC23CCN(C(=O)c2ccc(Cl)cc2Cl)CC3)cc1	?	2.5%	i	1.1%	i	1.8%
C[C@@]12C(=O)Nc3ccc(F)cc3C(=O)N1[C@H]1c3cc(Cl)ccc3OC[C@@H]1[C@@H]2c1ccccc1	17.8µM*	-3.0%	i	-21.4%	i	-12.4%
O=C(O)CC1CCC(=C(Cl)Cl)C1 (centres undefined)	-8.0%	11.2µM*	i	-0.1%	i	-1.0%
CCOc1cccc2cc(-c3nc4sc5c(c4c(=O)[nH]3)CCC(C)C5)c(=O)oc12 (centres undefined)	-6.1%	nt	i	-0.1%	i	nt
CC(C)(C)Sc1ccc2nc3c(n2c1)CCCC3	-13.0%	-10.5%	i	15.8µM*	i	1.8%
Cc1cc(Cl)ccc1NNC(=O)CCc1ccccc1	12.6µM*	9.7%	i	0.7%	i	-0.1%
Cc1ccc2oc(-c3cccc(N)c3)nc2c1	12.6µM*	-2.9%	i	nt	i	-1.6%
